Source: ChEMBL document CHEMBL1961873, “Compounds: GSK PKIS; Assays: Nanosyn kinase panel” (2012)

Legend:
[1] = biological target: Sphingosine kinase 1 (Homo sapiens) (UniProt Q9NYA1); conditions: at 1 µM;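 further: mean SPHK1 inhibition value reported from the GSK PKIS kinase panel screen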
[2] = biological target: T1, Sphingosine kinase 2 (Homo sapiens) (UniProt Q9NRA0); conditions: at 0.1 µM
T1 sequence (whole entry): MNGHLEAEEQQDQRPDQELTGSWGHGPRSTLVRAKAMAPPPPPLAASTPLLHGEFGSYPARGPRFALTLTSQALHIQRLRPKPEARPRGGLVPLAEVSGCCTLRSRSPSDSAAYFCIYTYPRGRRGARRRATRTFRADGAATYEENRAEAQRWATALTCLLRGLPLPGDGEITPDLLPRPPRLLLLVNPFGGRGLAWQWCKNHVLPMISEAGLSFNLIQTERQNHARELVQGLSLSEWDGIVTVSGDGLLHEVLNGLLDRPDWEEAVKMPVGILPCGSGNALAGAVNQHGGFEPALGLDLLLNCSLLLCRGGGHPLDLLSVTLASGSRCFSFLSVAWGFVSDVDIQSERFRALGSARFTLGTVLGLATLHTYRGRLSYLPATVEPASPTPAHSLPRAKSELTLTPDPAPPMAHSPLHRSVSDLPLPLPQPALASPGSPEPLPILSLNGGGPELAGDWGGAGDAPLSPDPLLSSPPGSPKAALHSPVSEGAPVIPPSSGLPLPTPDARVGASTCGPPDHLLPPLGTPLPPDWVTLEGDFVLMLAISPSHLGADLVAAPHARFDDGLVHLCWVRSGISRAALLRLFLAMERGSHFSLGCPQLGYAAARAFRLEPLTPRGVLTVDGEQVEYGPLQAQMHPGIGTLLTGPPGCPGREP

[3] = biological target: T1, Sphingosine kinase 2 (Homo sapiens); conditions: at 1 µM
[4] = biological target: Casein kinase II subunit alpha (Homo sapiens) (UniProt P68400); conditions: at 0.1 µM
Chain of Casein kinase II subunit alpha (Homo sapiens) (P68400 whole entry, looked up): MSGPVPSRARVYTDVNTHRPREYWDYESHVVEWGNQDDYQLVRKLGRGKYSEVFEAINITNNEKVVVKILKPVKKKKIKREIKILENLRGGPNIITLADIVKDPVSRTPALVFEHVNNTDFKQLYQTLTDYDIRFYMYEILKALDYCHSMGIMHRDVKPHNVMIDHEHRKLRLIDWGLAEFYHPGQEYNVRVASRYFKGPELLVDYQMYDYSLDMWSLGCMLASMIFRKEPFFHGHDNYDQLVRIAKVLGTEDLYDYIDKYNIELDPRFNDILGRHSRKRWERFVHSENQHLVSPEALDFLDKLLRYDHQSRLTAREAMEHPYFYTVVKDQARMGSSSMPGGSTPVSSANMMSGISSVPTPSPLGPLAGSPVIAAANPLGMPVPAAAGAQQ

[5] = biological target: Casein kinase II subunit alpha (Homo sapiens) (UniProt P68400); conditions: at 1 µM
[6] = biological target: T2, Inhibitor of nuclear factor kappa-B kinase subunit alpha (Homo sapiens) (UniProt O15111); conditions: at 0.1 µM
T2 sequence (whole entry): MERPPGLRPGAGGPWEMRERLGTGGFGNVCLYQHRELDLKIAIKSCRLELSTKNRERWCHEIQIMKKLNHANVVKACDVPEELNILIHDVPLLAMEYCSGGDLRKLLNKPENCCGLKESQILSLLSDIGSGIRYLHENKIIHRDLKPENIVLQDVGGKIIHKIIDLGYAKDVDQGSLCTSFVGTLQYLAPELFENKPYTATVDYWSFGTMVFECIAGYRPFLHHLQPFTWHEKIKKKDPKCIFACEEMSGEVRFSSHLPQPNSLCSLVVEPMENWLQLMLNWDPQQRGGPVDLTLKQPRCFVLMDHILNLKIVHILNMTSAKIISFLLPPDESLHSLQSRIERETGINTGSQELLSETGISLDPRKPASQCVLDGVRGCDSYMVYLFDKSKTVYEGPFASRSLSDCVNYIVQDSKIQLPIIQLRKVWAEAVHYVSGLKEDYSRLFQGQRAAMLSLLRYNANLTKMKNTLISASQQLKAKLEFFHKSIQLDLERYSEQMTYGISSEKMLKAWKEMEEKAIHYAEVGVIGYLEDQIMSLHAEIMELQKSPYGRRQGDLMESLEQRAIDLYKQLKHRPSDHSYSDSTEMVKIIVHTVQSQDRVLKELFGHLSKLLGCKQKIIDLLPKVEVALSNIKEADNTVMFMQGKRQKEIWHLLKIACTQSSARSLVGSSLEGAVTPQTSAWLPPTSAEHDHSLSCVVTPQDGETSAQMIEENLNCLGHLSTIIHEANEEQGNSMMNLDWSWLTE

[7] = biological target: T2, Inhibitor of nuclear factor kappa-B kinase subunit alpha (Homo sapiens); conditions: at 1 µM
[8] = biological target: T3, Inhibitor of nuclear factor kappa-B kinase subunit beta (Homo sapiens) (UniProt O14920); conditions: at 0.1 µM
T3 sequence (whole entry): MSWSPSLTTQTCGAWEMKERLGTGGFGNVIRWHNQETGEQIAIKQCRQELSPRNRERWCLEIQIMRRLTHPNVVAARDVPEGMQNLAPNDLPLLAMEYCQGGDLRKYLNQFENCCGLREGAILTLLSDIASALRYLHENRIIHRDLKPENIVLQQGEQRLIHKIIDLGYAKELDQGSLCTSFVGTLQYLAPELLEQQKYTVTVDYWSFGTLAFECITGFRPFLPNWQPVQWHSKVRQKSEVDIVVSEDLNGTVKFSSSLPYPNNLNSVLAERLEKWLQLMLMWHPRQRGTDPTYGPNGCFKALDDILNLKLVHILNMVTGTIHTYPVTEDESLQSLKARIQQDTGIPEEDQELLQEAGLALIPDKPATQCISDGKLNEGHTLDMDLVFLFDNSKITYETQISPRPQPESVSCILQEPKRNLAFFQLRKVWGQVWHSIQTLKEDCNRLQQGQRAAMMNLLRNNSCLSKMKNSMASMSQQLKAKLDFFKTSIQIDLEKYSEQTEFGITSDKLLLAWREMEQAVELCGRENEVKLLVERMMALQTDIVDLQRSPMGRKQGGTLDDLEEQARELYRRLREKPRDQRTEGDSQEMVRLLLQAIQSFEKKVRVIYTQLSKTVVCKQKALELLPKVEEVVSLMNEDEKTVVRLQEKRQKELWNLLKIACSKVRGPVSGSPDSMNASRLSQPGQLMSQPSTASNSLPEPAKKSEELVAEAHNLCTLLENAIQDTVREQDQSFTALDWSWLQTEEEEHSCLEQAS

[9] = biological target: T3, Inhibitor of nuclear factor kappa-B kinase subunit beta (Homo sapiens); conditions: at 1 µM
[10] = biological target: T4, Inhibitor of nuclear factor kappa-B kinase subunit epsilon (Homo sapiens) (UniProt Q14164); conditions: at 0.1 µM
T4 sequence (whole entry): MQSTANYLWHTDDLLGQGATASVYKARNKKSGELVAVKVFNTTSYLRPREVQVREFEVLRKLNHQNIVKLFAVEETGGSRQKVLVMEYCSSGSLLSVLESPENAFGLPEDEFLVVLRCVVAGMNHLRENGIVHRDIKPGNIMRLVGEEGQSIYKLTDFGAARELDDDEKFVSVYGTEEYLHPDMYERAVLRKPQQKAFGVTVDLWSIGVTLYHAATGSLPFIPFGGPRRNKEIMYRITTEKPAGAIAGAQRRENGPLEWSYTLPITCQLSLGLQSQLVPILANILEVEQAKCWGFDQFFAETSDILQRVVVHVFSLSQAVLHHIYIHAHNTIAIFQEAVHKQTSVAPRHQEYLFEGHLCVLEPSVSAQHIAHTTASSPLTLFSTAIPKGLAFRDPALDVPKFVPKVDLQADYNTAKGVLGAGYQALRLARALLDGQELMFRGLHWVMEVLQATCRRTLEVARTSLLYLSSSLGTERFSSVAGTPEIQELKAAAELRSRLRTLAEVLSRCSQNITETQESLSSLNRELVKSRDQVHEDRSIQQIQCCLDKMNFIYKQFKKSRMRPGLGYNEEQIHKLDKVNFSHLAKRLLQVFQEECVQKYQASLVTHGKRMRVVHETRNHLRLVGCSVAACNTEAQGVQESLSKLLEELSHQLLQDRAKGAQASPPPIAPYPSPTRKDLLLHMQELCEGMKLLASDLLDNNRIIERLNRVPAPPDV

[11] = biological target: T4, Inhibitor of nuclear factor kappa-B kinase subunit epsilon (Homo sapiens); conditions: at 1 µM
[12] = biological target: T5, Serine/threonine-protein kinase Nek1 (Homo sapiens) (UniProt Q96PY6); conditions: at 0.1 µM
T5 sequence (whole entry): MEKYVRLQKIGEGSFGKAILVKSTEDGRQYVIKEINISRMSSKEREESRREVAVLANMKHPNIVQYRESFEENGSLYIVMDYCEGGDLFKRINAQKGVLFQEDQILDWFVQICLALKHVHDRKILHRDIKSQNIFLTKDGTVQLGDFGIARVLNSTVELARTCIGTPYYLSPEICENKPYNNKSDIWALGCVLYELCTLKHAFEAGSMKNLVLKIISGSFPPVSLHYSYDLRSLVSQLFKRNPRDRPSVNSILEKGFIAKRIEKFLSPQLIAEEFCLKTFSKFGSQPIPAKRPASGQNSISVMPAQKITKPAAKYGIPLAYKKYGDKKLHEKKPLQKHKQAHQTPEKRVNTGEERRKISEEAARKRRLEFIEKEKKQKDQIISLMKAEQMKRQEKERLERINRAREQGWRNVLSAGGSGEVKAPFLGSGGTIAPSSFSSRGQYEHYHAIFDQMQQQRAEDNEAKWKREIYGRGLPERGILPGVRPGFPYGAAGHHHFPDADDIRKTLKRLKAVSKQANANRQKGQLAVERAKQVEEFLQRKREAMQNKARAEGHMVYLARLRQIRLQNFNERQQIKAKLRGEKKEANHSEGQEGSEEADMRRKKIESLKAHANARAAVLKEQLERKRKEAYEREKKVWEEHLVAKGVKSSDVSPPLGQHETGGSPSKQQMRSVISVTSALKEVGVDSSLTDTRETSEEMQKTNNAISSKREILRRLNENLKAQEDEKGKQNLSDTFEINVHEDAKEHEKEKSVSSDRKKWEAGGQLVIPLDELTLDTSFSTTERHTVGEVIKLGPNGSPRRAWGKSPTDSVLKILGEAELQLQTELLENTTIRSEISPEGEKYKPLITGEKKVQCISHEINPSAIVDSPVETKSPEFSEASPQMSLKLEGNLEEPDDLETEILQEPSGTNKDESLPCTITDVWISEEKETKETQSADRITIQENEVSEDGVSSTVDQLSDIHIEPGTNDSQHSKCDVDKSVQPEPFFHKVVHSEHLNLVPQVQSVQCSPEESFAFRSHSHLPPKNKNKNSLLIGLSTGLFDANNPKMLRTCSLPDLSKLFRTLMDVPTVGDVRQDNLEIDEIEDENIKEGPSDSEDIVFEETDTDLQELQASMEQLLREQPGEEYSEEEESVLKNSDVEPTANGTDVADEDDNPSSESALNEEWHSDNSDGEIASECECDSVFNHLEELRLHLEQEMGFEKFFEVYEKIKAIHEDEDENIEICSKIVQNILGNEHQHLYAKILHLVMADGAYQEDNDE

[13] = biological target: T5, Serine/threonine-protein kinase Nek1 (Homo sapiens); conditions: at 1 µM
[14] = biological target: T6, Serine/threonine-protein kinase Nek2 (Homo sapiens) (UniProt P51955); conditions: at 0.1 µM
T6 sequence (whole entry): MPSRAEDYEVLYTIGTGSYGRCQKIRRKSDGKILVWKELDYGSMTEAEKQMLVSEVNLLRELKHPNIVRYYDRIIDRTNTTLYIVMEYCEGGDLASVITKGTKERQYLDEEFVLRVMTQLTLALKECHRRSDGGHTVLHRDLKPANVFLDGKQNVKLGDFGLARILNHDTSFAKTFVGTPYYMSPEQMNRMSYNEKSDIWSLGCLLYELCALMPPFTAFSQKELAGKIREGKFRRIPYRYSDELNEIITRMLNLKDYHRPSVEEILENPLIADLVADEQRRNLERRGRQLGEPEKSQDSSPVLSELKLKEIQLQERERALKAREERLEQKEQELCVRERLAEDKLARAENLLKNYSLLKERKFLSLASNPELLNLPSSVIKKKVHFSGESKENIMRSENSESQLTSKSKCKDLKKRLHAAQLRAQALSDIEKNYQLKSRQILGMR

[15] = biological target: T6, Serine/threonine-protein kinase Nek2 (Homo sapiens); conditions: at 1 µM
[16] = biological target: Serine/threonine-protein kinase Nek6 (Homo sapiens) (UniProt Q9HC98); conditions: at 0.1 µM
Chain of Serine/threonine-protein kinase Nek6 (Homo sapiens) (Q9HC98 whole entry): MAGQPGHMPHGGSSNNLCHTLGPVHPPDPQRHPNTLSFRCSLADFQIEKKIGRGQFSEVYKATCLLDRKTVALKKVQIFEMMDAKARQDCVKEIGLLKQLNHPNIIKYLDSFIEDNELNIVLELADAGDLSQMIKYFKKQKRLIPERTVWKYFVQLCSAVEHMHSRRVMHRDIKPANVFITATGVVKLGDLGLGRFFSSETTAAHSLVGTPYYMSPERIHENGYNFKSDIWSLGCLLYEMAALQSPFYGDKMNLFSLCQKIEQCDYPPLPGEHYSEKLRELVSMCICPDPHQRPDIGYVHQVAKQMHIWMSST

[17] = biological target: Serine/threonine-protein kinase Nek6 (Homo sapiens) (UniProt Q9HC98); conditions: at 1 µM
[18] = biological target: Serine/threonine-protein kinase Nek7 (Homo sapiens) (UniProt Q8TDX7); conditions: at 0.1 µM
Chain of Serine/threonine-protein kinase Nek7 (Homo sapiens) (Q8TDX7 whole entry, looked up): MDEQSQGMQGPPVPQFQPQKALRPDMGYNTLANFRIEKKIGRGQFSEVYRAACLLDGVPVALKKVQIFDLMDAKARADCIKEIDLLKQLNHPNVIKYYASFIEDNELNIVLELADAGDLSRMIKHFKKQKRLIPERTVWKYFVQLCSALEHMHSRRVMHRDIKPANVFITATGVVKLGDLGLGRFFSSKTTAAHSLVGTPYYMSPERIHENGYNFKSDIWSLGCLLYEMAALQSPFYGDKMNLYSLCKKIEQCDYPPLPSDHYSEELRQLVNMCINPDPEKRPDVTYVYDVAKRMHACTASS

[19] = biological target: Serine/threonine-protein kinase Nek7 (Homo sapiens) (UniProt Q8TDX7); conditions: at 1 µM
[20] = biological target: T7, Serine/threonine-protein kinase Nek9 (Homo sapiens) (UniProt Q8TD19); conditions: at 0.1 µM;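 further: reported value is the mean percent inhibition of NEK9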
T7 sequence (whole entry): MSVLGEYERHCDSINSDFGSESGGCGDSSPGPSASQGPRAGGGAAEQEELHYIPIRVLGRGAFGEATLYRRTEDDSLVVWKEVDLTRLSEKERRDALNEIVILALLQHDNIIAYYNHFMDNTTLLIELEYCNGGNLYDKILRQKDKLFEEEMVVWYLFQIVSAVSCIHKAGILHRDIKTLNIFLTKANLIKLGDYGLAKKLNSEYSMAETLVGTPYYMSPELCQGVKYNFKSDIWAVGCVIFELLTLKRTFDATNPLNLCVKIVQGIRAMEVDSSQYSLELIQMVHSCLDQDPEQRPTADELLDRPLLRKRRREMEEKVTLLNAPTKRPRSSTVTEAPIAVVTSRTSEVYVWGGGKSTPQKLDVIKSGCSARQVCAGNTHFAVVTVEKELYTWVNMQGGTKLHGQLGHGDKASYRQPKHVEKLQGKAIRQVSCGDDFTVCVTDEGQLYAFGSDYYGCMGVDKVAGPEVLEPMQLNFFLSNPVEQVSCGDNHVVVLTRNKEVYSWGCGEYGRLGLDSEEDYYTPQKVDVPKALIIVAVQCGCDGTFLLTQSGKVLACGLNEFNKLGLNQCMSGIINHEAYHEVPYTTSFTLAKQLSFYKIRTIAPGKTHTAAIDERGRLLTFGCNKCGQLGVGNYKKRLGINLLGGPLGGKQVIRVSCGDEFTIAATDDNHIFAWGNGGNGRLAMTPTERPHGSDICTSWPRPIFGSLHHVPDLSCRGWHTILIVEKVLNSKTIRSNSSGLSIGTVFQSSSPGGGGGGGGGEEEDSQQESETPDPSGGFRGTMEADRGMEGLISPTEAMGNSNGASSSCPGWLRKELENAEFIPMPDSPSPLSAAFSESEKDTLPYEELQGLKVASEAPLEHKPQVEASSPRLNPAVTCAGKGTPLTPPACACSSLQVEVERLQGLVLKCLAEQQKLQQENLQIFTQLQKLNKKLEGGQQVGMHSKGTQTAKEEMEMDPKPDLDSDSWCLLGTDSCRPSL

Chain of Sphingosine kinase 1 (Homo sapiens) (Q9NYA1 whole entry): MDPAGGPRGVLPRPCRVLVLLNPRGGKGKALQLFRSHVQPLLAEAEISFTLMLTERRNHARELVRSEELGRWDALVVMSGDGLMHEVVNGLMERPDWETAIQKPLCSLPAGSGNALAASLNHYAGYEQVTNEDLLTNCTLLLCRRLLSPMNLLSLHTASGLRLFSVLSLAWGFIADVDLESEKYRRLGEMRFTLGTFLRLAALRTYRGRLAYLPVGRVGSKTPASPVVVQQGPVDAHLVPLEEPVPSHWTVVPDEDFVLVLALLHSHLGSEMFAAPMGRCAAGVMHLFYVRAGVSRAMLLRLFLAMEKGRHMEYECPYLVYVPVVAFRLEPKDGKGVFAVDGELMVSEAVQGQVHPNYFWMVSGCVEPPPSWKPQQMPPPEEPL

For Cc1cc(O)cc(C)c1/C=C/c1cncc(-c2nn[nH]n2)c1, the inhibition [1] was -1.54%, the inhibition [2] was 1.53% and the inhibition [3] was -0.11%. For the same compound, the inhibition [4] was 2.01%, the inhibition [5] was 6.14% and the inhibition [6] was 4.82%. It also gave an inhibition [7] of 4%, an inhibition [8] of 5.96% and an inhibition [9] of 4.65%. It also gave an inhibition [10] of 5.04%, an inhibition [11] of 4.14% and an inhibition [12] of 3.13%. It also gave an inhibition [13] of 3.26%, an inhibition [14] of 5.36% and an inhibition [15] of 4.88%. It also gave an inhibition [16] of 1.26%, an inhibition [17] of 1.3% and an inhibition [18] of 4.96%. It also gave an inhibition [19] of 4.04% and an inhibition [20] of 4.65%.
